# PubChem BioAssay (Tox21)
# Records with an inconclusive call do not appear. A number with no mark means an inactive call. Calls follow the shape of the full dose curve.
# Test: qHTS assay to identify small molecule agonists of the AP-1 signaling pathway (AID 1159526)
# Settings: ME-180 (cervical carcinoma) AP-1-bla reporter, beta-lactamase FRET ratio, 5 h; series mostly up to 76.8 µM; activation: at the top concentration
# % is scaled to controls: 0 for no effect and ±100 for the full control effect.
row,SMILES,activation
1,O=C(OC(=O)c1ccccc1)c1ccccc1,0.785%
2,O=c1c(O)c(-c2ccc(O)cc2)oc2cc(O)cc(O)c12,-11.4% [at 35.3 µM]
3,CCCCCCCC/C=C\CCCCCCCCCCCC(=O)O,-0.408%
4,CCCCC(CC)CN (centres undefined),-4.44%
5,CC(C)c1nc(CN(C)C(=O)N[C@H](C(=O)N[C@@H](Cc2ccccc2)C[C@H](O)[C@H](Cc2ccccc2)NC(=O)OCc2cncs2)C(C)C)cs1,9.92% [at 35.3 µM]
6,C(=C\c1ccccc1)/c1ccccc1,-5.95%
7,C=C/C(C)=C/C/C=C(\C)CCC=C(C)C,-2.39%
8,Cc1ccc(Cl)c(Nc2ccccc2C(=O)O)c1Cl,4.02% [at 35.3 µM]
9,CC(C)Nc1cccnc1N1CCN(C(=O)c2cc3cc(NS(C)(=O)=O)ccc3[nH]2)CC1,-1.22% [at 35.3 µM]
10,O=C(O)c1cccc(-c2noc(-c3ccccc3F)n2)c1,-3.32% [at 35.3 µM]
11,CCOC(=O)c1ccc(O)c(O)c1,-1.25% [at 35.3 µM]
12,CC1=C(Br)C(=O)C(Br)=C/C1=C(/c1ccccc1S(=O)(=O)O)c1cc(Br)c(O)c(Br)c1C,5.61% [at 35.3 µM]
13,CC(C)=CCC/C(C)=C/CC/C(C)=C/CCC(=O)OC/C=C(\C)CCC=C(C)C,-0.328% [at 35.3 µM]
14,Cc1cc(C)cc(N)c1,7.37%
15,CC(C)=CCC/C(C)=C/CC/C(C)=C/C(=O)OCC(=O)[C@@]1(O)CC[C@H]2[C@@H]3CCC4=CC(=O)C=C[C@]4(C)[C@H]3[C@@H](O)C[C@@]21C,-4.32% [at 35.3 µM]
16,CC(CCC(=O)O)C(=O)O (centres undefined),4.15%
17,CCC(C)COC(C)=O (centres undefined),-0.895%
18,CCOC(=O)c1ccc(C#Cc2ccc3c(c2)C(C)(C)CCS3)nc1,-8.12% [at 35.3 µM]
19,CC[N+](CC)(CCNC(=O)C(=O)NCC[N+](CC)(CC)Cc1ccccc1Cl)Cc1ccccc1Cl,0.746% [at 35.3 µM]
